Source: PubChem BioAssay (NCATS)
Inconclusive results are not listed. Active and inactive are the calls of the source. Unless noted, calls come from the whole dose curve; as a rule, active = well fitted curve in the direction sought with a large enough effect; inconclusive = small, poorly fitted or top-dose-only effect, or another doubt; inactive = no such curve, though single readings can be large; an effect the other way counts as inactive or inconclusive.

Legend:
[1] = Confirmation and Secondary Assay for Modulators of Hemoglobin Beta Chain Splicing at IVS2 705 locus (AID 930); note: potency is the fitted concentration of half-maximal effect
Procedure, shortened: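 HeLa cells stably carrying EGFP interrupted by mutant beta-globin IVS2-705 intron (CMV-driven) were seeded at 500 cells/well, treated next day with compound for 2 days at 37C; corrected splicing restores EGFP, read as total peak GFP intensity per well.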

[2] = target: Muscarinic acetylcholine receptor M1 (Rattus norvegicus) (UniProt P08482); assay: qHTS Assay for Antagonists of Acetylcholine Muscarinic M1 Receptor: Kinetic Measurement of Intracellular Calcium Response (AID 943); note: series mostly up to about 35 µM; nearly all actives have a fitted effect of over 75% in size
Chain of Muscarinic acetylcholine receptor M1 (Rattus norvegicus) (P08482 whole entry, looked up): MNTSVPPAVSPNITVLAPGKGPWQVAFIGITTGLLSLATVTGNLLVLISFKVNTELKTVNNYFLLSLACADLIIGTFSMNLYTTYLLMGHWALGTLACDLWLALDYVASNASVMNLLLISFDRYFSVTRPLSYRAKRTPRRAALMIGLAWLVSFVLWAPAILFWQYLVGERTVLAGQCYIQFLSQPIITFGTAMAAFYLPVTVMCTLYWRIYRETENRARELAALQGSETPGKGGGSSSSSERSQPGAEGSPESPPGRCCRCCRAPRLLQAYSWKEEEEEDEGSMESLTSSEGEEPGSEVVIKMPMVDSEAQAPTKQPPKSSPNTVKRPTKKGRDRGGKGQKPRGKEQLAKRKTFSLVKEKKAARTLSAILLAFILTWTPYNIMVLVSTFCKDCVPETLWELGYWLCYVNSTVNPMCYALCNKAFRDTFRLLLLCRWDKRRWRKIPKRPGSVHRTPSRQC
Procedure, shortened: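 CHO cells expressing rat M1 receptor, Fluo-4 loaded, preincubated 10 min with compound, then stimulated with EC80 carbachol (100 nM final). Kinetic calcium fluorescence over 4 min; response taken as peak over basal signal.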

[3] = target: Muscarinic acetylcholine receptor M1 (Rattus norvegicus) (UniProt P08482); assay: qHTS Assay for Antagonists of Acetylcholine Muscarinic M1 Receptor: Measurement of IP-One Response (AID 944); note: nearly all actives have a fitted effect of over 75% in size
Procedure, shortened: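 CHO cells stably expressing rat M1, pretreated 10 min with compound, then stimulated 30 min with carbachol at EC80 (200 nM) in LiCl-containing buffer pH 7.4; IP1 accumulation read by HTRF competition (665/620 nm).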

[4] = target: Pyruvate kinase (Leishmania mexicana) (UniProt Q27686); assay: qHTS Validation Assay for Inhibitors of Leishmania Mexicana Pyruvate Kinase (AID 945)
Chain of Pyruvate kinase (Leishmania mexicana) (Q27686 2-499 E452W): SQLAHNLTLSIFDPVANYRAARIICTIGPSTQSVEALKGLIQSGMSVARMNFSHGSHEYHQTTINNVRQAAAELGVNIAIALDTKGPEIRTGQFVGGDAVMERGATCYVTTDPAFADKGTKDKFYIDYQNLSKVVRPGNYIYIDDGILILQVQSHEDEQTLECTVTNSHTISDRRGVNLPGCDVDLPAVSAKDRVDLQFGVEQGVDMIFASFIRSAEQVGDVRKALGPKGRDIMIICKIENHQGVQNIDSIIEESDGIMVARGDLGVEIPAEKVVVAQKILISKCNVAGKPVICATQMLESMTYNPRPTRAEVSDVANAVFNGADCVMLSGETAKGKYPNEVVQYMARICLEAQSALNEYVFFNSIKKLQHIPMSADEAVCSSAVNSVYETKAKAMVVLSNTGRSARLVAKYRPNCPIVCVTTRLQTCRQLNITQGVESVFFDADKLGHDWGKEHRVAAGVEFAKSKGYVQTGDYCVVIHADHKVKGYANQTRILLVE
Procedure, shortened: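 LmPYK E451W 0.2 nM; 0.5 mM PEP, 0.1 mM ADP, 7 mM MgCl2, 50 mM KCl, imidazole pH 7.2, 0.01% Tween 20, 0.05% BSA; 1 h RT; PKLight luminescence; DMSO-normalized.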

[5] = target: Pyruvate kinase PKM (Homo sapiens) (UniProt P14618); assay: qHTS Assay for Activators of Human Muscle Pyruvate Kinase (AID 954; active = well fitted curve in the direction sought with a large enough effect, not every such curve was filed as active)
Chain of Pyruvate kinase PKM (Homo sapiens) (P14618 whole entry, looked up): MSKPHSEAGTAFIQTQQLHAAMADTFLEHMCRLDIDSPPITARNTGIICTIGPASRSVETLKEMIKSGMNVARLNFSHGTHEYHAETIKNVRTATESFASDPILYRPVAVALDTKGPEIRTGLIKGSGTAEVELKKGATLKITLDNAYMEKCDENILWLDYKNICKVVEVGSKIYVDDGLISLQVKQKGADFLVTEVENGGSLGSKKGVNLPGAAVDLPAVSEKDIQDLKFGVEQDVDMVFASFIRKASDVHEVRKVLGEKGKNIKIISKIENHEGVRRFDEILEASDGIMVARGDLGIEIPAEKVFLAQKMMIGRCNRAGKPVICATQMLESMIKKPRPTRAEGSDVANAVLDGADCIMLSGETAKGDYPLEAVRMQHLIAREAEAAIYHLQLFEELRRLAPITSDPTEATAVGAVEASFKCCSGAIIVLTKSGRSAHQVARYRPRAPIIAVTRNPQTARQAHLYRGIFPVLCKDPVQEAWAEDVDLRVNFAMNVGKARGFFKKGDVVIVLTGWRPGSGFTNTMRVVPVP
Procedure, shortened: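 Purified human PKM2 (0.1 nM) with 0.5 mM PEP (Km) and 0.1 mM ADP in 50 mM imidazole pH 7.2, KCl, MgCl2, 1 h at room temperature; ATP formed read by coupled luciferase luminescence. Normalized to no-enzyme/110 uM thiadiazolimine inhibition; 0.3 nM enzyme column for activation.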

[6] = MultiTox-Fluor Cytotoxicity Assay - LYMP1-001 - Dead Cells (AID 946); note: potency is the fitted concentration of half-maximal effect
Procedure, shortened: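 LYMP1-001 lymphoblastoid cells (2500/well) treated 16 h at 37 C. Dead-cell protease cleavage of bis-AAF-R110 read at Ex/Em 485/520. Normalized to DMSO and 15 uM tetraoctylammonium bromide; AC50 from Hill fits.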

[7] = Cell Viability - LYMP1-002 - Assay at 16 hr (AID 948); note: potency is the fitted concentration of half-maximal effect
Procedure, shortened: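 Seed 2500 LYMP1-002 cells per well in complete medium and hold 5 hr at 37 C. Add compound across a concentration series and incubate 16 hr at 37 C. Add CellTiter-Glo, wait 30 min at room temperature, read luminescence.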

[8] = MultiTox-Fluor Cytotoxicity Assay - LYMP1-002 - Live Cells (AID 955); note: potency is the fitted concentration of half-maximal effect
Procedure, shortened: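 Human lymphoblastoid LYMP1-002 cells, 2500/well, treated 16 h at 37 C in complete medium. Live-cell protease activity via GF-AFC fluorescence (Ex/Em 405/510) after 60 min reagent incubation; AC50 from Hill fits.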

[9] = MultiTox-Fluor Cytotoxicity Assay - LYMP1-002 - Dead Cells (AID 960); note: nearly all actives have a fitted effect of over 60% in size; note: potency is the fitted concentration of half-maximal effect
Procedure, shortened: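 Human lymphoblastoid LYMP1-002 cells, 2500/well, treated 16 h at 37 C; dead-cell protease cleavage of bis-AAF-R110 read by fluorescence (485/520); normalized to DMSO and 15 uM tetraoctylammonium bromide; AC50 from Hill fit.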

[10] = MultiTox-Fluor Cytotoxicity Assay - LYMP1-003 - Dead Cells (AID 961); note: nearly all actives have a fitted effect of over 70% in size; note: potency is the fitted concentration of half-maximal effect
Procedure, shortened: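 LYMP1-003 human lymphoblastoid cells (2500/well) exposed to compound 16 h at 37 C in complete medium; dead-cell protease read with bis-AAF-R110 fluorescence (Ex/Em 485/520) after 60 min at room temperature. Normalized to DMSO and 15 uM tetraoctylammonium bromide; AC50 from Hill fit.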

[11] = MultiTox-Fluor Cytotoxicity Assay - LYMP1-003 - Live Cells (AID 962);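 note: cytotoxic hits lower the live-cell protease signal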
Procedure, shortened: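 LYMP1-003 lymphoblastoid cells, 2500/well in complete medium, treated 16 h at 37 C; live-cell protease cleavage of GF-AFC read by fluorescence (Ex/Em 405/510) after 60 min reagent; AC50 from Hill fits of concentration-response.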

[12] = Cell Viability - LYMP1-003 - Assay at 24 hr (AID 963); note: potency is the fitted concentration of half-maximal effect
Procedure, shortened: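 Human lymphoblastoid LYMP1-003 cells, 2500/well, treated 24 h at 37 C in complete medium. Viability read as intracellular ATP by CellTiter-Glo luminescence after 30 min at room temperature; AC50 from Hill-equation fits of qHTS concentration-response.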

[13] = Cell Viability - LYMP1-003 - Assay at 40 hr (AID 964); note: nearly all actives have a fitted effect of over 60% in size; note: potency is the fitted concentration of half-maximal effect
Procedure, shortened: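 LYMP1-003 human lymphoblastoid cells, 2500/well, preincubated 5 h at 37 C, then treated with compound for 40 h at 37 C. Intracellular ATP read by CellTiter-Glo luminescence after 30 min at room temperature; AC50 from Hill-equation fits.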

[14] = Cell Viability - LYMP2-003 (AID 965);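 note: cells exposed to compounds for 24 h before reading; nearly all actives have a fitted effect of over 50% in size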; note: potency is the fitted concentration of half-maximal effect
Procedure, shortened: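 Seed 2500 lymphoblastoid cells/well; incubate 5 hr, 37 C; add compounds; incubate 24 hr, 37 C; add CellTiter-Glo, 30 min RT; read luminescence. AC50 from Hill fit.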

[15] = Cell Viability - LYMP2-004 (AID 966); note: nearly all actives have a fitted effect of over 65% in size; note: potency is the fitted concentration of half-maximal effect
Procedure, shortened: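 Lymphoblastoid LYMP2-004 cells, 2500 per well, were preincubated for 5 hr and then treated with compound for 24 h at 37 C in complete medium. Viability was read as cellular ATP by CellTiter-Glo luminescence, and AC50 values were taken from Hill fits to concentration-response data.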

[16] = Cell Viability - LYMP2-005 (AID 967); note: series mostly up to about 92 µM
Procedure, shortened: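 Acute cytotoxicity is scored as a concentration-dependent drop in intracellular ATP in human lymphoblastoid LYMP2-005 cells after 24 h compound treatment. ATP is quantified by luciferase luminescence, and AC50 is derived by Hill-equation modelling.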

[17] = Cell Viability - LYMP2-009 (AID 968); note: nearly all actives have a fitted effect of over 55% in size; note: potency is the fitted concentration of half-maximal effect
[18] = Cell Viability - LYMP2-011 (AID 969);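 note: cells exposed to compound for 24 hours; nearly all actives have a fitted effect of over 60% in size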; note: potency is the fitted concentration of half-maximal effect
Procedure, shortened: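 2500 cells/well in complete medium, compound-treated 24 h at 37 C. Viability read as intracellular ATP by CellTiter-Glo luminescence after 30 min at room temperature. AC50 from Hill fits of qHTS concentration-response data.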

[19] = Cell Viability - LYMP2-013 (AID 970); note: nearly all actives have a fitted effect of over 55% in size; note: potency is the fitted concentration of half-maximal effect
Procedure, shortened: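 Human lymphoblastoid LYMP2-013 cells, 2500/well, treated 24 h at 37 C in complete medium; viability as intracellular ATP by CellTiter-Glo luminescence after 30 min. AC50 from Hill fits of qHTS concentration-response.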

[20] = Cell Viability - LYMP2-015 (AID 971); note: nearly all actives have a fitted effect of over 55% in size; note: potency is the fitted concentration of half-maximal effect
Procedure, shortened: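 LYMP2-015 human lymphoblastoid cells (2500/well) in complete medium, compound-treated 24 h at 37 C; viability read as cellular ATP by CellTiter-Glo luminescence after 30 min at room temperature. AC50 from Hill-equation fits of qHTS concentration-response data.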

Measured: Potency

Cc1cccc(C)c1NC(=O)C1CCCCN1C (centres undefined)
inactive: [1]

Cc1cc(C)c(NC(=O)C[C@H](CC(=O)O)c2cccc3ccccc23)c(C(=O)N2CCC3(CCCC3)CC2)c1
inactive: [2] | [3] | [4] | [5]

O=C(O)CCC(=O)c1ccc(-c2ccccc2)cc1
inactive: [1]

O=C1c2ccccc2C(=O)c2c1ccc(O)c2O
inactive: [1]

CC(=O)Oc1cccc2c1C(=O)c1c(OC(C)=O)cc(C(=O)O)cc1C2=O
inactive: [1]

CCOC(=O)C1=C(COCCN)NC(C)=C(C(=O)OC)C1c1ccccc1Cl (centres undefined)
inactive: [1]

NCC(O)CC(=O)O (centres undefined)
inactive: [1]

N#Cc1ccc2c(c1)N(CCCN1CCC(O)CC1)c1ccccc1S2
inactive: [1]

CC(=O)N=c1sc(S(N)(=O)=O)nn1C
inactive: [1]

CC(C)(C)CC(C)(C)c1ccc(OCCO)cc1
not listed: [1] | [2] | [3] | [4] | [5]
inactive: all other assays above

ClC(Cl)Cl
not listed: [1] | [2] | [3] | [4] | [5]
inactive: all other assays above

Nc1nccs1
not listed: [2] | [3] | [4] | [5]
inactive: all other assays above

Nc1ccc(N=Nc2ccccc2)c(N)n1
active: [1] 20 µM
not listed: [2] | [3] | [4] | [5]
inactive: all other assays above

CC(=O)Oc1cccc(C(=O)O)c1OC(C)=O
inactive: [1]

CC1CCC(NC(=O)N(CCCl)N=O)CC1 (centres undefined)
inactive: [1]

CC1CCCC(C)N1NC(=O)c1ccc(Cl)c(S(N)(=O)=O)c1 (centres undefined)
inactive: [1]

CC[C@H]1OC(=O)[C@H](C)[C@@H](O[C@H]2C[C@@](C)(OC)[C@@H](O)[C@H](C)O2)C(C)[C@@H](O[C@@H]2O[C@H](C)C[C@H](N(C)C)[C@@H]2O)[C@](C)(OC)C[C@@H](C)C(=O)[C@H](C)[C@@H](O)[C@]1(C)O (some centres undefined)
inactive: [1]

CN1CCc2c(c3ccccc3n2Cc2ccccc2)C1
inactive: [1]

CC(C)c1nc(N(C)S(C)(=O)=O)nc(-c2ccc(F)cc2)c1/C=C/C(O)CC(O)CC(=O)O (centres undefined)
inactive: [1]

CCCc1nc(C(C)(C)O)c(C(=O)OCc2oc(=O)oc2C)n1Cc1ccc(-c2ccccc2-c2nn[nH]n2)cc1
inactive: [1]

O=C(CCCCCCCCCCCCC1CCCC1)Nc1ccc(S(=O)(=O)c2ccc(NC(=O)CCCCCCCCCCCCC3CCCC3)cc2)cc1
inactive: [1]

C[C@@](Cc1ccc(O)c(O)c1)(NN)C(=O)O
inactive: [4] | [5]

Nc1ncnc2c1ncn2[C@H]1CC[C@@H](CO)O1
not listed: [2] | [3] | [4] | [5]
inactive: all other assays above

Cc1ccc(S(=O)(=O)O)cc1C
not listed: [1] | [2] | [3] | [4] | [5]
inactive: all other assays above

COc1cc(S(C)=O)ccc1-c1nc2ncccc2[nH]1 (centres undefined)
inactive: [1]

NC(N)=O
not listed: [2] | [3] | [4] | [5]
inactive: all other assays above

CC(=O)Nc1ccc(OC(=O)c2ccccc2O)cc1
inactive: [1]

O=C(O)[C@H]1C(=CCO)O[C@H]2CC(=O)N12
inactive: [1]

C=CC(C)(O)CC/C=C(\C)CCC=C(C)C (centres undefined)
inactive: [1]

OCl
not listed: [1] | [2] | [3] | [4] | [5]
inactive: all other assays above

C[C@H](CCC(=O)O)[C@H]1CC[C@H]2[C@@H]3CC[C@@H]4C[C@H](O)CC[C@]4(C)[C@H]3C[C@H](O)[C@]12C
not listed: [1] | [2] | [3] | [4] | [5] | [9] | [16]
inactive: all other assays above

CCCCO
not listed: [1] | [2] | [3] | [4] | [5]
inactive: all other assays above

O.O.O.O.O.O.O.O=S(=O)([O-])[O-].[Co+2]
inactive: [6] | [7] | [8] | [10] | [11] | [12] | [14] | [19]

C[C@H](CCC(=O)O)[C@H]1CC[C@H]2[C@@H]3[C@H](O)C[C@@H]4C[C@H](O)CC[C@]4(C)[C@H]3C[C@H](O)[C@]12C
not listed: [1] | [2] | [3] | [4] | [5]
inactive: all other assays above

C[C@H]1O[C@@H](O[C@H]2[C@@H](O)C[C@H](O[C@H]3[C@@H](O)C[C@H](O[C@H]4CC[C@@]5(C)[C@H](CC[C@@H]6[C@@H]5C[C@@H](O)[C@]5(C)[C@@H](C7=CC(=O)OC7)CC[C@]65O)C4)O[C@@H]3C)O[C@@H]2C)C[C@H](O)[C@@H]1O
active: [6] 0.794 µM | [7] 0.199 µM | [8] 0.501 µM | [10] 1.58 µM | [12] 0.251 µM | [13] 0.158 µM

CCCCC
not listed: [1] | [2] | [3] | [4] | [5]
inactive: all other assays above

Oc1cccc(O)c1O
inactive: [6] | [7] | [8] | [9] | [10] | [11] | [12] | [16] | [18] | [19] | [20]

C=C1C(CCl)(CCl)C2(Cl)C(Cl)C(Cl)C1(Cl)C2(Cl)Cl (centres undefined)
active: [6] 50.1 µM | [7] 50.1 µM | [9] 31.6 µM | [10] 50.1 µM | [12] 50.1 µM | [14] 50.1 µM | [15] 39.8 µM | [17] 39.8 µM | [18] 50.1 µM | [19] 50.1 µM | [20] 39.8 µM
inactive: [8] | [11]

O=P(O)(O)O
not listed: [1] | [2] | [3] | [4] | [5] | [16]
inactive: all other assays above

[O-][N+](=Nc1ccccc1)c1ccccc1
not listed: [1] | [2] | [3] | [4] | [5] | [14]
inactive: all other assays above
